Compound activity: PubChem BioAssay, Broad Institute
Glyco luc inh – blocks N-linked glycosylation in D54 reporter cells | reporter increase, % at 12.5 µM | D54 ERlucT glycosylation luciferase reporter, 24 h; percent of 100 nM tunicamycin response | 0.23% of 360,000 active;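 active = mean luciferase reporter signal, scaled so untreated is 0 and the glycosylation-blocking control 100, at or above a set limit in every replicate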;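 also: luciferase carries N-glycosylation sites so blocking glycosylation raises the light; 0% = median of neutral control wells and 100% = median of 100 nM tunicamycin wells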
Shn3 inh set2 – inhibitors of Schnurri-3 3'UTR reporter in osteoblasts. 0.52% of 360,000 active. AID 588674. inhibition, % at 12.5 µM. Clone20 osteoblast Shn3 3'UTR firefly luciferase, 24 h;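 active = mean inhibition of at least 75% with every replicate also reaching 75%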;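 also: 0% = median of neutral control wells and 100% = pilot-screen positive control compound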
NSD2 HMT inh – NSD2 (human) methyltransferase inhibition; O96028; NSD2 peptide methylation, AlphaScreen, 120 min; inhibition, % at 12.5 µM; 0.54% of 310,000 active; AID 743445; in the data active = inhibition above about 50%
PAX8 reporter – PAX8 transcriptional activity inhibition; 1.2% of 360,000 active; RMG-I TPO-luciferase reporter, SteadyGlo, 24 h; AID 652154; inhibition, % at 12.6 µM;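 active = mean replicate inhibition at least 60% with every replicate also reaching 60%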;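 also: luciferase light reporting Pax8 driven TPO promoter activity; plate controls were median of neutral control wells for no effect and mitoxantrone controls for full effect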
HIV Env fusion – inhibitors of HIV Env-mediated cell fusion. HeLa-JRFL Env/CEM21 cell fusion, luciferase. inhibition, % at 12.3 µM. 1.1% of 360,000 active. AID 651610;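 active = mean replicate inhibition score of at least 50 and every replicate individually at or above 50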;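 also: 0% = plate neutral controls and 100% = maraviroc near 300 nM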
LMP1 NFkB inh – inhibitors of Epstein-Barr LMP1-induced NF-kappaB reporter; 0.69% of 350,000 active; LMP1-induced NF-kappaB luciferase reporter cells, luminescence; inhibition, % at 12.5 µM; in the data active = inhibition above about 41%;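 also: 0% = neutral control wells and 100% = reference inhibitor control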
* hit, by the source's call; ? = inconclusive; / = no result shown; [ ] = dose if it differs, or a comment. A selection: hits, their analogues and other compounds. The true share with any hit is near 2.8%.

SMILES	Glyco luc inh	Shn3 inh set2	NSD2 HMT inh	PAX8 reporter	HIV Env fusion	LMP1 NFkB inh
CCCCCc1cc(=O)oc2c(C(CCN3CCCC(C)C3)c3ccc4c(c3)OCO4)c(OC)cc(OC)c12 (stereo not drawn)	-1	-28	/	1	16	0
Cc1ccccc1S(=O)(=O)N(C)C[C@@H]1OCc2ccccc2-c2c(n(C)c3ccccc23)C(=O)N([C@H](C)CO)C[C@@H]1C	-3	5	/	-4	74*	4
CC(C)(C)C(=O)COC(=O)C1CC(=O)N(c2ccccc2)C1 (stereo not drawn)	4	-2	-2	-7	-5	8
COc1cccc(S(=O)(=O)Nc2ccc3c(c2)[C@@H]2C[C@@H](CC(=O)NCc4ccccc4F)O[C@H](CO)[C@@H]2O3)c1	/	/	/	-18	7[16.7 µM]	/
CCOc1ccc(-c2cccc(NS(=O)(=O)c3ccccc3[N+](=O)[O-])c2)nn1	0	-13	17	3	94*	-3
Cc1ccc(S(=O)(=O)Nc2ccccc2C(C(=O)OC(C)(C)C)C(=O)OC(C)(C)C)cc1	/	/	/	6	57*	/
C[C@H]1CN([C@@H](C)CO)C(=O)c2cc(NS(=O)(=O)c3ccccc3)ccc2O[C@@H]1CN(C)S(=O)(=O)c1ccccc1	/	/	/	-1	7[16.7 µM]	/
C[C@@H]1CCCCO[C@H](CN(C)C(=O)c2ccccc2)[C@@H](C)CN([C@@H](C)CO)C(=O)c2cc(NC(=O)Nc3ccc(C(F)(F)F)cc3)ccc2O1	/	/	/	94*	?	/
CC(C)NC(=O)Nc1ccc2c(c1)CC(=O)N([C@H](C)CO)C[C@@H](C)[C@H](CN(C)S(=O)(=O)c1ccc(Cl)cc1)O2	/	/	/	-3	/	/
Clc1ccc(C2=Nn3c(nnc3-c3n[nH]c4c3CCC4)SC2)cc1Cl	81*	52	-2	8	-62	10
C[C@H](CO)N1C[C@H](C)[C@H](CN(C)C(=O)Cc2ccccc2)OCCCC[C@H](C)Oc2ccc(NS(=O)(=O)c3ccc(Cl)cc3)cc2C1=O	/	/	/	67*	23[16.7 µM]	/
COc1cc2cc(C[C@H](C)O)oc(=O)c2cc1OC	2	-26	/	-10	-11	-1
O=C(Cc1cccs1)N(Cc1cccs1)C1(C(=O)NC2CCCCC2)CCCCC1	-7	13	-2	2	79*	-36
Cc1ccc(S(=O)(=O)Nc2ccc3c(c2)C(=O)N([C@@H](C)CO)C[C@H](C)[C@H](CN(C)Cc2ccncc2)OCCCC[C@@H](C)O3)cc1	/	/	/	-3	-53[16.7 µM]	/
CS(=O)(=O)N(CC(=O)Nc1ccc(F)cc1F)C1CCCCC1	0	4	-4	2	-160	82*
CO[C@H]1CN(C)C(=O)c2ccc(NC(=O)Nc3cc(F)ccc3F)cc2OC[C@@H](C)N(C)C[C@H]1C	/	/	/	4	3[16.7 µM]	/
Cc1cccc(CN2CCN(CC(=O)NCCCN3CCCC3=O)C2=O)c1	0	9	-1	/	/	-12
COc1cccc(-c2ccc3c(c2)[C@@H]2[C@@H](CCN2S(=O)(=O)c2cccc(OC)c2)[C@H](CO)N3)c1	/	/	/	73*	/	/
C[C@@H]1CCCCO[C@@H](CN(C)C(=O)Nc2ccc(C(F)(F)F)cc2)[C@H](C)CN([C@@H](C)CO)C(=O)c2cc(NC(=O)c3ccncc3)ccc2O1	/	/	/	28	5[16.7 µM]	/
Cc1ccnc(NC(=O)CCC(=O)c2cccs2)c1	-21	40	3	?	40	59*
CCCOc1ccc(/C=N/Nc2cc(N3CCOCC3)ncn2)c(O)c1	-10	90*	1	54	67*	2
CCCN(C)C[C@H]1OCCCC[C@H](C)Oc2ccc(NS(=O)(=O)c3ccc(OC)cc3)cc2C(=O)N([C@H](C)CO)C[C@H]1C	/	/	/	-33	15[16.7 µM]	/
Cc1nnc(NC(=O)c2nc(S(=O)(=O)Cc3ccccc3C)ncc2Cl)s1	5	96*	-2	24	?	81*
